Pf apPOL inh: Pf-apPOL inhibitors, biochemical, fluorescence; inhibition, % at 10 µM; Recombinant Pf-apPOL, molecular beacon fluorescence, 1.5 h; Plasmodium falciparum apicoplast DNA polymerase (apPOL); 210,000 tested, 0.25% active
mHTT CaM bind: mutant huntingtin-calmodulin interaction inhibitors – biochemical, AlphaScreen, primary screen. AlphaScreen His-mHTT/GST-CaM binding, luminescence. inhibition, % at 15 µM. 190,000 tested, 3.6% active. AID 1671202, 2021
A number is an active result; n = inactive; x = not tested or not shown. A selection: hits, their analogues and other compounds. The true share with any hit is near 3.6%. Cut-off read from the data, not from the text of the source: active = inhibition above about 50%; inactive = the rest.

SMILES	Pf apPOL inh	mHTT CaM bind
CN1CCN(c2nc3ccc(NC(=O)Cc4ccc(F)cc4)cc3s2)CC1	n	n
O=C1CCN(Cc2ccccc2)CCN1[C@H](CSc1ccccc1)Cc1ccccc1	n	n
O=C(c1ccc(F)cc1)N1CCC(c2cnn(-c3ccccc3)c2)CC1	n	n
CCN1CCN(Cc2c(O)ccc3c2OC(=CC=Cc2ccccc2)C3=O)CC1	n	n
COc1ccc(CN(CC(O)COCc2ccccc2)S(=O)(=O)c2ccccc2Br)cc1 (stereo not drawn)	n	86
CN(CC(=O)N1N=C(c2cccn2C)CC1c1ccccc1)C(=O)C1CCC1 (stereo not drawn)	n	55
Cc1cc(CN2CCC(CNC(=O)c3ccc(OC(C)C)cc3)CC2)c(C)o1	n	n
Nc1ccc(S(=O)(=O)c2ccc(N)c(N)c2)cc1N	n	n
COc1ccc(C)cc1NS(=O)(=O)c1ccc2[nH]c3c(c2c1)CCCC3	n	81
O=C(Nc1ccc(F)c(Cl)c1)c1cn2c(n1)COCC2	n	n
O=C(NNc1ccccc1F)c1ccno1	n	x
COc1cccc(N2C(=O)C(=Cc3ccc(O)c(O)c3)SC2=S)c1	n	98.2
COc1ccc(CNC(=O)c2cc3c(n2C)CCN(Cc2ccc(F)cc2)C3)cc1OC	n	76
Cc1cccc(NCC(O)Cn2c(C)c(C)c3ccccc32)c1 (stereo not drawn)	n	91
O=C(O)c1c(F)c(F)c(-c2c(F)c(F)c(C(=O)O)c(F)c2F)c(F)c1F	n	n
COc1ccc(NS(=O)(=O)c2ccc3[nH]c(=O)sc3c2)cc1	n	n
CCN1CCN(C(=O)Cn2cc(C)sc2=NC(=O)c2cccc(Cl)c2)CC1	n	n
CCC(C)NC(=O)c1ccc2nc(NC(=O)c3ccc([N+](=O)[O-])cc3)sc2c1 (stereo not drawn)	n	n
COc1ccc(-c2noc(-c3ccc(N(C)Cc4ccccc4)nc3)n2)cc1	n	n
COCCCNC(=O)c1ccc2nc(-c3cccs3)c(-c3cccs3)nc2c1	n	n
COC(=O)c1cnc2nc(C)ccc2c1Nc1ccc(Cl)cc1C	n	85.3
COc1cc(/C=C2\C(=O)Nc3ccc(Br)cc32)cc(OC)c1O	n	100
Cc1scc2nc(C(=O)NCc3ccc(F)cc3)nc(N3CCCC3)c12	n	81.3
O=C(c1c[nH]c2ccccc12)N1CCC2(CC1)NC(=O)N(Cc1ccc(Cl)cc1)C2=O	n	89.7
COc1ccc(C=C2Oc3c(ccc(O)c3CN3CCN(C)CC3)C2=O)c(OC)c1OC	n	n
SMILES	Pf apPOL inh	mHTT CaM bind
CCC1CN(C(=O)NCCc2ccccc2)c2ccccc2O1 (stereo not drawn)	n	n
CCc1ccc(S(=O)(=O)N2CCC(CN3CCC(C)CC3)CC2)cc1	n	n
CCCN(CCC)CCNS(=O)(=O)c1cc(Br)cc2c1N(C(=O)C1CC1)CC2	n	n
CC=Cc1ccc(OCCn2cnc3ccccc32)c(OC)c1	n	n
CC(C)Cn1cc2c3c(cccc31)CN(C(=O)c1cnccn1)CC2	n	n
O=C1CC(c2ccc(Cl)cc2)CC2=C1C(c1cccc([N+](=O)[O-])c1)Nc1ccccc1N2 (stereo not drawn)	n	62.0
O=c1oc2ccccc2c(O)c1C=Nc1nc2ccccc2s1	n	n
COc1ccc(C2=NN3C(C2)c2cc(Cl)ccc2OC3(C)C)cc1 (stereo not drawn)	n	n
O=C(Nc1ccc(F)cc1)c1cnc(-c2ccccc2)nc1-c1ccncc1	n	n
O=c1[nH]nc2n1-c1ccccc1NN2	n	x
COc1cc(O)c(C(CCN2CCCCC2)c2ccc(N(C)C)cc2)c(OC)c1 (stereo not drawn)	n	n
COc1ccc(C2C(C(=O)Nc3ccccc3)=C(C)Nc3nc(-c4ccccc4)nn32)c(OC)c1 (stereo not drawn)	n	n
CNC(=O)Nc1ccc(C2(C(=O)N3CCN(c4ccccc4)CC3)CCC2)cc1	n	n
Cc1cccc(N=Cc2cc(Cl)cc([N+](=O)[O-])c2O)c1	n	n
COc1cccc(CC(=O)N2CCC(c3noc(-c4cccc(OC)c4)n3)CC2)c1	n	n
Cc1cccc(NC(=O)C2CC(=O)N(CCc3c[nH]c4ccc(Cl)cc34)C2)c1C (stereo not drawn)	n	71
CC(Oc1ccccc1)C(=O)NCCc1ccc(S(N)(=O)=O)cc1 (stereo not drawn)	86.4	n
CNc1nc2c(C)cccn2c(=O)c1C=NCCO	n	n
Cc1ccc(C(=O)Nc2cccc(/C=C/C(=O)O)c2)o1	n	n
CC1=NN(c2ccccc2)C(=O)/C1=C/c1cc(Cl)c(O)c(Cl)c1	n	64

High-throughput results as filed in PubChem BioAssay.
